# Experimental data published in PMC7862700, “An all-to-all approach to the identification of sequence-specific readers for epigenetic DNA modifications on cytosine”.
# Experiments:
# Test in all cases: DAPPL (digital affinity profiling via proximity ligation, sequencing); 10 mM Tris-HCl pH 7.5, 50 mM NaCl, 1 mM DTT, 4% glycerol, room temperature, 30 min; GST-TFs on glutathione beads, 16-mer random dsDNA library, 0.1% formaldehyde crosslink after washing; high values mean tight binding
# FEV = target: T1, FEV (Homo sapiens, UniProt Q99581 1-238); details: protein: recombinant; tags: N-terminal GST; dsDNA, one strand shown
# T1 sequence: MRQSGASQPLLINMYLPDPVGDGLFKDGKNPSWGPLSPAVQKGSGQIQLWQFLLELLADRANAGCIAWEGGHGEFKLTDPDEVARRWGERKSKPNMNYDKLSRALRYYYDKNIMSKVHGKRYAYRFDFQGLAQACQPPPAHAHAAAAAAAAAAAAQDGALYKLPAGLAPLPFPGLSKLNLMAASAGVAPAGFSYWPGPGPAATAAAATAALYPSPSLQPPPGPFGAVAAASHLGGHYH
# Method in brief: (§1)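 Each value of binding signal is a hexamer's read frequency for a factor divided by the same hexamer's frequency in the tag-only sample. Barcoded, bead-captured GST fusions of human transcription factors made in yeast were pooled with that sample and incubated with 200 nmole of a random double-stranded 16-mer DNA library in Tris/NaCl/DTT/glycerol buffer at room temperature for 30 min. Washing, 0.1% formaldehyde crosslinking, proximity ligation, PCR and Illumina NextSeq500 sequencing followed.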
# ETV5 = ETV5 (Homo sapiens, UniProt P41161 1-510); details: protein: recombinant; tags: N-terminal GST; dsDNA, one strand shown
# Method in brief: as §1
# HSF1 = HSF1 (Homo sapiens, UniProt Q00613 1-529); details: protein: recombinant; tags: N-terminal GST; chain copies: 3; dsDNA, one strand shown
# Method in brief: as §1
# SPIC = target: T2, SPIC (Homo sapiens, UniProt Q8N5J4 1-248); details: protein: recombinant; tags: N-terminal GST; dsDNA, one strand shown
# T2 sequence: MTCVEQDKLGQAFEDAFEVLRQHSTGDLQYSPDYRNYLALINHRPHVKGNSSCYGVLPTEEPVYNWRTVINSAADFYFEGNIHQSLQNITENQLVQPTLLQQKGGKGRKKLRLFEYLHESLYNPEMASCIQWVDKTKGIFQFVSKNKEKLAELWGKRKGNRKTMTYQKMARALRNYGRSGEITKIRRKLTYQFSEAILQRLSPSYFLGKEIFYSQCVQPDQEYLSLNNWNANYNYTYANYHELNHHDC
# Method in brief: as §1
# ELF4 = ELF4 (Homo sapiens, UniProt Q99607 1-663); details: protein: recombinant; tags: N-terminal GST; dsDNA, one strand shown
# Method in brief: as §1
# ELK4 = target: T3, ELK4 (Homo sapiens, UniProt P28324-2 1-405); details: protein: recombinant; tags: N-terminal GST; dsDNA, one strand shown
# T3 sequence: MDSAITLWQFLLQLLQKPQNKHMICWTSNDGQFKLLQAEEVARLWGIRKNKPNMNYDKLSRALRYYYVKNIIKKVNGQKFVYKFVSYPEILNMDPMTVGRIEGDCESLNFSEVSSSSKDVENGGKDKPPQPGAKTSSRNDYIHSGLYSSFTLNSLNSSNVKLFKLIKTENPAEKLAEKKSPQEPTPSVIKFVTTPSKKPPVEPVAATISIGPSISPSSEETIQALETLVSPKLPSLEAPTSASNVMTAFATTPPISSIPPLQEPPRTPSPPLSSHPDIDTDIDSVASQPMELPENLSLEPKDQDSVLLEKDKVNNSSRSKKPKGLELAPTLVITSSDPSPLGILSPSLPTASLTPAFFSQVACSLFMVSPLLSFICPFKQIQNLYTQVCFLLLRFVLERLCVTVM
# Method in brief: as §1
# ETV2 = target: T4, ETV2 (Homo sapiens, UniProt O00321 1-342); details: protein: recombinant; tags: N-terminal GST; dsDNA, one strand shown
# T4 sequence: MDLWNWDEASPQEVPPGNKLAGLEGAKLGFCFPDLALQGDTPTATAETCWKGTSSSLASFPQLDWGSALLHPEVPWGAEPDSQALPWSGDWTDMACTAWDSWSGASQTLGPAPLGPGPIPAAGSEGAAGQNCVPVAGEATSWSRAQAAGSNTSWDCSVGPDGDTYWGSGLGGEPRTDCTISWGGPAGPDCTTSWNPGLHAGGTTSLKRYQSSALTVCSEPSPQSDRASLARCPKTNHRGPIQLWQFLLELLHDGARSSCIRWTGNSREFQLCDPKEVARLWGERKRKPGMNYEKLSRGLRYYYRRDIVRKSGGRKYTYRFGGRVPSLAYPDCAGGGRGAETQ
# Method in brief: as §1
# ELF3 = target: T5, ELF3 (Homo sapiens, UniProt P78545 1-371); details: protein: recombinant; tags: N-terminal GST; dsDNA, one strand shown
# T5 sequence: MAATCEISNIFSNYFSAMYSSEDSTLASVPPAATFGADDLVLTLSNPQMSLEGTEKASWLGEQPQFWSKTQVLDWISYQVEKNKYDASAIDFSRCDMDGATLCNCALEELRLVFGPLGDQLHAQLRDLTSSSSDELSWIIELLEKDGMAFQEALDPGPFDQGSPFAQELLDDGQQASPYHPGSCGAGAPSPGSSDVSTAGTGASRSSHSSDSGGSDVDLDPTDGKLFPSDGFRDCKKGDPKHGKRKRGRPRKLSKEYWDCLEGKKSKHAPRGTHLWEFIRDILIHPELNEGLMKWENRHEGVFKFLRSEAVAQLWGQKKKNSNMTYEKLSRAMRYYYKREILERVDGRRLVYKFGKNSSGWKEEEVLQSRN
# Method in brief: as §1
# CRX = CRX (Homo sapiens, UniProt O43186 1-299); details: protein: recombinant; tags: N-terminal GST; dsDNA, one strand shown
# Method in brief: as §1
# ELF4, sequence (Q99607 whole entry): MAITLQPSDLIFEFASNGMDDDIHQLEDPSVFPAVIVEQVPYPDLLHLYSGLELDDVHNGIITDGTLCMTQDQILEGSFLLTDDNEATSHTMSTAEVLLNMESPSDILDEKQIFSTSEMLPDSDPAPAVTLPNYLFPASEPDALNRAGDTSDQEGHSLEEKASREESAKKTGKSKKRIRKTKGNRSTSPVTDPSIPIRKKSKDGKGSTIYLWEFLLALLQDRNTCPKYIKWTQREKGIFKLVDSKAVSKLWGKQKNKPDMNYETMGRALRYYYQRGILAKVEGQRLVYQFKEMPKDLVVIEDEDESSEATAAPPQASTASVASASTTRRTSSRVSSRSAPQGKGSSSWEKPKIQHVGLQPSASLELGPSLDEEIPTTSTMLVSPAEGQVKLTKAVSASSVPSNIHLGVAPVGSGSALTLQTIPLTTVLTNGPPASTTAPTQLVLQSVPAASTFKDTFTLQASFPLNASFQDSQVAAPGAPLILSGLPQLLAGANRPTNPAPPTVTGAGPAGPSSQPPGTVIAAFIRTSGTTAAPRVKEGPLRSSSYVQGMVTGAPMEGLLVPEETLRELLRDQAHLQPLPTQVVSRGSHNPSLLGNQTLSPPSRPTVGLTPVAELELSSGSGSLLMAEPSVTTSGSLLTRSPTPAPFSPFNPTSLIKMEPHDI
# CRX, sequence (O43186 whole entry): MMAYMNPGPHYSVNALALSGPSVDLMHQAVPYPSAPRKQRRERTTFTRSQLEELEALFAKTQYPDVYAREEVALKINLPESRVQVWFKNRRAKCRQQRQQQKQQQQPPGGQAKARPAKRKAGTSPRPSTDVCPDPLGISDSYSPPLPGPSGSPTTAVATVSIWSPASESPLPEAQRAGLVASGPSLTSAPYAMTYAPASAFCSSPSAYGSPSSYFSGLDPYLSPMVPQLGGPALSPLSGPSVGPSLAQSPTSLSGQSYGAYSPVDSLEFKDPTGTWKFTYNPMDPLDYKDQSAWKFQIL
# HSF1, sequence (Q00613 whole entry): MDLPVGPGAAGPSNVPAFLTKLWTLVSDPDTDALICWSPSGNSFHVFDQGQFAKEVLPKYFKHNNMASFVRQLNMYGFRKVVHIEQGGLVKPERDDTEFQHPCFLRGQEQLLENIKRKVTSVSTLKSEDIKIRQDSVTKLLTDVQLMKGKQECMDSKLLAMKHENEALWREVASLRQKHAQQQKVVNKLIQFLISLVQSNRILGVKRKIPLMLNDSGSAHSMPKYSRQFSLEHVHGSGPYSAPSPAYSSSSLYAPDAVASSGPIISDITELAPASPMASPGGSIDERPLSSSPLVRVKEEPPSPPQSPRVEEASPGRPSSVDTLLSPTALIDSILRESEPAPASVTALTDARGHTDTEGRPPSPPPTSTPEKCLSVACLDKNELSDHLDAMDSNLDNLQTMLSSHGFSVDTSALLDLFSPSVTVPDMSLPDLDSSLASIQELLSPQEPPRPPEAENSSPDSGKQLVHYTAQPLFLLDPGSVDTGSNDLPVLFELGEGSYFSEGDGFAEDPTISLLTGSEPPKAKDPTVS
# ETV5, sequence (P41161 whole entry): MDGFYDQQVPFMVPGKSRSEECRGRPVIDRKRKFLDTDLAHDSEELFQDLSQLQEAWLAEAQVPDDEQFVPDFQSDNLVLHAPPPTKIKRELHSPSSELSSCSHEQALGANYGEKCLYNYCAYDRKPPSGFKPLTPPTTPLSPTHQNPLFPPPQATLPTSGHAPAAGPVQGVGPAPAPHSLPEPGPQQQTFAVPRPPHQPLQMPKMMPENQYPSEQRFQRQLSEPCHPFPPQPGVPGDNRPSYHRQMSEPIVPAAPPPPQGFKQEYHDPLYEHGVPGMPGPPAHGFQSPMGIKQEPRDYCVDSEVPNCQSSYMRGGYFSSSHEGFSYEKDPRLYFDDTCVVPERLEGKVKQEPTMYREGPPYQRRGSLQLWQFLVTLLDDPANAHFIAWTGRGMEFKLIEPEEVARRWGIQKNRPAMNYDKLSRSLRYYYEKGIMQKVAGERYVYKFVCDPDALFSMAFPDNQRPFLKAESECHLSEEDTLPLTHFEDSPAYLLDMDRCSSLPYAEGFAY
sequence,measurement,setting,value
TGACTC,binding signal,FEV,"1.36 fold enrichment (6-mer frequency, TF over GST control)"
same,binding signal,ETV5,"1.24 fold enrichment (6-mer frequency, TF over GST control)"
same,binding signal,HSF1,"1.1 fold enrichment (6-mer frequency, TF over GST control)"
same,binding signal,SPIC,"1.48 fold enrichment (6-mer frequency, TF over GST control)"
same,binding signal,ELF4,"1.35 fold enrichment (6-mer frequency, TF over GST control)"
same,binding signal,ELK4,"1.31 fold enrichment (6-mer frequency, TF over GST control)"
same,binding signal,ETV2,"1.31 fold enrichment (6-mer frequency, TF over GST control)"
same,binding signal,ELF3,"1.36 fold enrichment (6-mer frequency, TF over GST control)"
same,binding signal,CRX,"1.07 fold enrichment (6-mer frequency, TF over GST control)"
